This note sets out measurements from the supplement of paper PMC10849652.

Targets with a hit are over-represented here; the source holds about 8,800 in all. About 0.5% of all pairs of compound and target were hits. Unmarked numbers belong to inactive results.

Holding throughout (assay): log2 fold change, soluble protein after heating vs DMSO (PISA); higher = thermal stabilisation; K562 lysate, 10 uM; active = over 0.2 and 3.5 SD of the protein, either way, in both replicates (recomputed)
Compound in assay [1]: C#Cc1cccc(Nc2ncnc3cc(OCCOC)c(OCCOC)cc23)c1 [erlotinib]
The method, boiled down:
(§1)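 Log-two fold change in thermal stability relative to solvent controls is reported from duplicates. For each sample, crude K562 extract from dounce-homogenised pellets in PBS pH 7.4 with 1 mM MgCl2, at 1 mg/mL protein, was treated with 10 μM compound for 30 min. Aliquots heated for 3 min across 48°C-58°C were pooled, brought to 0.5% NP-40 at 4°C and cleared at 21,000xg for 90 min. The supernatant was quantified by TMTpro 16plex LC-MS/MS with channel sums equalised.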

Compound in assay [2]: C/C(=N\NC(=O)C1=CC(=CC=C1)S(=O)(=O)N2CCOCC2)/C3=C(C=CC(=C3)Cl)O
In short, it runs like this:
as §1

Compound in assay [3]: C1=CC(=CC=C1C2=NC3=C(N2)C=C(C=C3)C(=O)N)OC4=CC=C(C=C4)Cl
The method, boiled down: as §1

Compound in assay [4]: C1=CC2=C(C=CC(=C2)/C=C\3/C(=O)NC(=NCC4=CC=CS4)S3)N=C1
In short, it runs like this:
as §1

Compound in assay [5]: C1=CC2=NC=CN=C2C=C1/C=C/3\C(=O)NC(=O)S3
The method, boiled down:
as §1

Compound in assay [6]: C1=CC=C(C=C1)C2=NC(=C(N2)C3=CC=NC=C3)C4=CC(=C(C=C4)Cl)O
The method, boiled down: as §1

Compound in assay [7]: C1=CC=C2C(=C1)C3=NNC4=CC=CC(=C43)C2=O
In short, it runs like this: as §1

Compound in assay [8]: C1CCN(C1)C(=O)NC2=CC=CC(=C2)NC3=NC=C(C(=N3)NCCC4=CN=CN4)Br
The method, boiled down:
as §1

Compound in assay [9]: C1CN(CCC1(CC2=CC=C(C=C2)Cl)N)C3=NC=NC4=C3C=CN4
The method, boiled down:
as §1

Compound in assay [10]: C1COCCN1CCN2C3=CC=CC=C3N=C2NC(=O)C4=CC(=CC=C4)[N+](=O)[O-] [IRAK-1-4 Inhibitor I]
In short, it runs like this:
as §1

Sequence of UniProt Q96KF7 (Q96KF7 whole entry, looked up): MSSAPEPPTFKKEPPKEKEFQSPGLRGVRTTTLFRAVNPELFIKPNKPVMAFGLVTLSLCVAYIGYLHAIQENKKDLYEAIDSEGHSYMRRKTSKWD
Sequence of UniProt Q6PML9 (Q6PML9 whole entry, looked up): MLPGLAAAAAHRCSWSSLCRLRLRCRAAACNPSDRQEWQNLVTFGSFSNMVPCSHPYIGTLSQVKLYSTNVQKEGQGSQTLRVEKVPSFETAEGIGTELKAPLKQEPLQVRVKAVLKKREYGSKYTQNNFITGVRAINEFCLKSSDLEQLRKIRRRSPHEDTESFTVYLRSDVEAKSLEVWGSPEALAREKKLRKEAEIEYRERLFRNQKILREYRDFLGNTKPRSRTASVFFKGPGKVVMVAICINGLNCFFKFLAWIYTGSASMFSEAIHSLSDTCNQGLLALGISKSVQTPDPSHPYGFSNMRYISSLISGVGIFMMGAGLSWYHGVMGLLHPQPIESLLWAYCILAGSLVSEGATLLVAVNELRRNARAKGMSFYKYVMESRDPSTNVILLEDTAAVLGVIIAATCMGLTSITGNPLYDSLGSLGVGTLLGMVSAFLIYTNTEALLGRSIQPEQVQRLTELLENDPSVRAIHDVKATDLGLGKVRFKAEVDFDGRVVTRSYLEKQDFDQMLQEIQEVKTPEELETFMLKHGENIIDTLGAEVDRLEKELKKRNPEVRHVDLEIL
Sequence of UniProt Q15796 (Q15796 whole entry, looked up): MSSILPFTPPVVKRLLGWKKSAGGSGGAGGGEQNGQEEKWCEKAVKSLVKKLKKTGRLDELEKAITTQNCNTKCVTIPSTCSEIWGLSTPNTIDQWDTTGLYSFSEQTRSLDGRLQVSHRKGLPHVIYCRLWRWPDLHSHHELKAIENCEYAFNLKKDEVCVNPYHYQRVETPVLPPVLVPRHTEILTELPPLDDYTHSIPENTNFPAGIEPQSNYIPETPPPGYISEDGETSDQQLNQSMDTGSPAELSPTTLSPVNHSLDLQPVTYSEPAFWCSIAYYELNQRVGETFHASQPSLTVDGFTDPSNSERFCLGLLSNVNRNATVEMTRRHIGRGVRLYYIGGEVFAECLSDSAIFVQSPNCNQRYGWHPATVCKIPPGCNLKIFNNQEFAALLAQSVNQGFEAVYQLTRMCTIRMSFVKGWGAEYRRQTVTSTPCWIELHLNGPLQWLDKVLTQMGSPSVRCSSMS
Sequence of UniProt P51532 (P51532 whole entry, looked up): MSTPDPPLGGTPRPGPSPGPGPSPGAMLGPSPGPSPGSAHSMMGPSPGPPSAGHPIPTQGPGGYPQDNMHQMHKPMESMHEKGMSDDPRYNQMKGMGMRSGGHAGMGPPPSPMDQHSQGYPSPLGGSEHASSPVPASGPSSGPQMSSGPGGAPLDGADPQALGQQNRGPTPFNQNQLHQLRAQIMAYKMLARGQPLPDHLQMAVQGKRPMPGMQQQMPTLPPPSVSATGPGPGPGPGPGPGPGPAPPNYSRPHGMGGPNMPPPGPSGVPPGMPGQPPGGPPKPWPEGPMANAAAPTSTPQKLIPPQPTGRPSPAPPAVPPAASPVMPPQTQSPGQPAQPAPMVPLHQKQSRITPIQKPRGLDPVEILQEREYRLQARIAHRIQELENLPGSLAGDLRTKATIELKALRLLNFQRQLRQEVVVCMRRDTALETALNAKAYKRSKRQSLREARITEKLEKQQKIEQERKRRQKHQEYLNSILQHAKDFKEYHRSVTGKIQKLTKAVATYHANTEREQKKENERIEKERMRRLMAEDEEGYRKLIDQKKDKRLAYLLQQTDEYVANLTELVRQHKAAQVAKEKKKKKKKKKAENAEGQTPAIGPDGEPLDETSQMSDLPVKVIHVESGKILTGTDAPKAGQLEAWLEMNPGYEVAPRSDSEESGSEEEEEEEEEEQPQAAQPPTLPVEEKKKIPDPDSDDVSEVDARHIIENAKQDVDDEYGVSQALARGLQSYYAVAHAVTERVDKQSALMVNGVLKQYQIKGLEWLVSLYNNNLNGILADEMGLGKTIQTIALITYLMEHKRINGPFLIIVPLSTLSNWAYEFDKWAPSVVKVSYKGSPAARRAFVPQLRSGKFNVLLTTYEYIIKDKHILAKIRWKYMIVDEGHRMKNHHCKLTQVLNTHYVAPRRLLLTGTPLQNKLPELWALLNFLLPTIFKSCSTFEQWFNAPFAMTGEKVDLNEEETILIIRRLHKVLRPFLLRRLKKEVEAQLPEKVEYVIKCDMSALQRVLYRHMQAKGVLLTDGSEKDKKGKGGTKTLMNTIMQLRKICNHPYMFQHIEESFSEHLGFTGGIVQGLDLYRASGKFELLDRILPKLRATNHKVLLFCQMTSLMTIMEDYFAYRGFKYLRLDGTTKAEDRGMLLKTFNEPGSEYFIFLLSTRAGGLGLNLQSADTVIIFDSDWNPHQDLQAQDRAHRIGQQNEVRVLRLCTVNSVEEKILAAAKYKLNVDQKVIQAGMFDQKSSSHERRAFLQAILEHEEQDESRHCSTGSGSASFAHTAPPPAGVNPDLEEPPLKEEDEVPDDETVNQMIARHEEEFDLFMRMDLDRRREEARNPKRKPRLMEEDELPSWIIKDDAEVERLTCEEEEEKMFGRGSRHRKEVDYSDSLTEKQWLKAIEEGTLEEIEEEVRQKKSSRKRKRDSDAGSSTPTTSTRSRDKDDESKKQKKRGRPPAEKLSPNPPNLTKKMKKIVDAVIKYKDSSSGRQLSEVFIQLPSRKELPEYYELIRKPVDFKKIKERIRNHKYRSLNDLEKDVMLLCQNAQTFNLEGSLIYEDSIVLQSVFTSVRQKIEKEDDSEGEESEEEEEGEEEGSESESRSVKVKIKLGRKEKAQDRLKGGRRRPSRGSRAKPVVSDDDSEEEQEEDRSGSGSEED
Sequence of UniProt Q9NP77 (Q9NP77 whole entry, looked up): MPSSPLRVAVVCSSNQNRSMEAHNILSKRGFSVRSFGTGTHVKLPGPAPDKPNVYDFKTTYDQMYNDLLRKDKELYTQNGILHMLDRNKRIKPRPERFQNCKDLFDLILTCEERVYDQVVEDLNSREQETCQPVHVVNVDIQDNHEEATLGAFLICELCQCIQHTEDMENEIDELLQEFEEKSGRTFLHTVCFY
Sequence of UniProt P10124 (P10124 whole entry, looked up): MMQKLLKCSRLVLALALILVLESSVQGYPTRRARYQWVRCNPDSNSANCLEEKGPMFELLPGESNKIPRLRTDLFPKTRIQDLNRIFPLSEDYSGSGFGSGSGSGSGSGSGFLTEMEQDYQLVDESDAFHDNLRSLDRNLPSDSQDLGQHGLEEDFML
Sequence of UniProt Q9BXP5 (Q9BXP5 whole entry, looked up): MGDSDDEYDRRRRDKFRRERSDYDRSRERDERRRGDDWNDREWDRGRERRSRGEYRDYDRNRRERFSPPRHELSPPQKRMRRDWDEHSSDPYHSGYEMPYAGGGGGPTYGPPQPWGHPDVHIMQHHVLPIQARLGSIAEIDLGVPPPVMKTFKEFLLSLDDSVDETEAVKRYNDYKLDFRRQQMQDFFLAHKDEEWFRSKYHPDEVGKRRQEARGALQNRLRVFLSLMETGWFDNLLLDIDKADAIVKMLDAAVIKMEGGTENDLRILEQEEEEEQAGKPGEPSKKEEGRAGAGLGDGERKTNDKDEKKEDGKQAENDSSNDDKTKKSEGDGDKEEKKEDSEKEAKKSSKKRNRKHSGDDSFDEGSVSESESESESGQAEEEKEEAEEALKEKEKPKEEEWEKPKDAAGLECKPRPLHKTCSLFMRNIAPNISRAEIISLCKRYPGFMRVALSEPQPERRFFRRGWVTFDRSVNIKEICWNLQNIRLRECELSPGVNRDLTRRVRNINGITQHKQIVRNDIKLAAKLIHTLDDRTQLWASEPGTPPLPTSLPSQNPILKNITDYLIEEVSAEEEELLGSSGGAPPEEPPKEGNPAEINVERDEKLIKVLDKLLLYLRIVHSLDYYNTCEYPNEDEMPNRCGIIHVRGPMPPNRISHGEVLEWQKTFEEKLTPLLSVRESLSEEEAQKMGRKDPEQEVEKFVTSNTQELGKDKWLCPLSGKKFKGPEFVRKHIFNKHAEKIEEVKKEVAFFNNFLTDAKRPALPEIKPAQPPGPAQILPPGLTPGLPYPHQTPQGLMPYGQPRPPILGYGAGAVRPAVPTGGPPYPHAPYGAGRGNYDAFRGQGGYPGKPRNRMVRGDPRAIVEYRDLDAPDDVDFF
Sequence of UniProt Q99961 (Q99961 whole entry, looked up): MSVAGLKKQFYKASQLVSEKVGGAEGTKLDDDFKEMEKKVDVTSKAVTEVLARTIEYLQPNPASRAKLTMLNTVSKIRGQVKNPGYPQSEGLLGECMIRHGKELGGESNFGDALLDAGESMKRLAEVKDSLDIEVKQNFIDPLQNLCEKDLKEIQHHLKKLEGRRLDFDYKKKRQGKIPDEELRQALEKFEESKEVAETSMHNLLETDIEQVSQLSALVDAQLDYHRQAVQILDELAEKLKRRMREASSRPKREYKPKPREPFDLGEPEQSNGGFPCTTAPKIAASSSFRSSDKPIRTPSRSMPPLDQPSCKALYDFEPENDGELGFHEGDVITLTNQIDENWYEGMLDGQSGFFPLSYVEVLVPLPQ
Sequence of UniProt Q8WVK7 (Q8WVK7 whole entry, looked up): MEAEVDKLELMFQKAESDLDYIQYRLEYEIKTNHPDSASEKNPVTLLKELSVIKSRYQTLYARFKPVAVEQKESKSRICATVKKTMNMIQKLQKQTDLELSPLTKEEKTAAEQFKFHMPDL
Sequence of UniProt Q9P289 (Q9P289 whole entry, looked up): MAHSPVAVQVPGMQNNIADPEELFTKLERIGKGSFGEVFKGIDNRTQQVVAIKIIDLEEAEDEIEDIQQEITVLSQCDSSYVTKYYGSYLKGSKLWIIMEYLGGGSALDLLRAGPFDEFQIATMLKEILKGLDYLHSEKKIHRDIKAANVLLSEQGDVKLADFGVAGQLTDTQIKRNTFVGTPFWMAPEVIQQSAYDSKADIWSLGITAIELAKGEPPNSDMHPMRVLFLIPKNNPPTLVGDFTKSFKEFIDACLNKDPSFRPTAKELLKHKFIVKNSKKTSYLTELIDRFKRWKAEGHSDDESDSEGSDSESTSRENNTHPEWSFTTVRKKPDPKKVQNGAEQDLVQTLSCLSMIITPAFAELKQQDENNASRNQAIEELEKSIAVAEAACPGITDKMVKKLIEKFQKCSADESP

SRGN (UniProt P10124): the log2 fold change is -0.034 in assay [1]; 0.023 in assay [2]; 0.051 in [3]; -0.019 in assay [4]; 0.05 in [5]; 0.051 in assay [6]. The log2 fold change in [7] was -0.069; in assay [8], 0.065; in assay [9] it was -0.139; in assay [10], 0.013.
For the target SFR1 isoform 2 (UniProt Q86XK3), the log2 fold change in [1] is -0.009; in assay [2] it was -0.019; in [3], 0.067; in assay [4] it was 0.015; in assay [5] it was -0.051; in assay [6], 0.018. Besides, the log2 fold change was 0.025 in assay [7], 0.04 in assay [8], 0.01 in assay [9] and 0.001 in [10].
Turning to SRRT (UniProt Q9BXP5), the log2 fold change in assay [1] was 0.039; in assay [2], 0.023; in assay [3], -0.005; in assay [4], 0.041; in assay [5], 0.004; in [6], 0.022. Also, the log2 fold change in [7] is -0.03; in [8], -0.005; in assay [9] it was -0.011; in assay [10], 0.004.
On to SKA2 (UniProt Q8WVK7), for which the log2 fold change in assay [1] was -0.006; in assay [2], -0.058; in assay [3], 0.014; in assay [4], -0.011; in assay [5] it was -0.042; in assay [6] it was 0.001. Further, the log2 fold change is -0.081 in assay [7], -0.006 in [8], -0.019 in assay [9] and -0.056 in assay [10].
As to SPIRE1 (UniProt Q08AE8), the log2 fold change in assay [1] is -0.062; in [2], 0.054; in assay [3], -0.032; in [4] it was 0.068; in assay [5], -0.067; in assay [6] it was 0.027. In addition, the log2 fold change in assay [7] is 0.022; in assay [8], 0.013; in assay [9], -0.024; in [10], -0.032.
Consider SMIM8 (UniProt Q96KF7), for which the log2 fold change in assay [1] was -0.057; in assay [2], 0.005; in assay [3], 0.028; in [4], 0.004; in assay [5], -0.004; in assay [6] it was -0.137. The log2 fold change in assay [7] was 0.028; in assay [8] it was 0.026; in [9], 0; in assay [10], 0.058.
With SLC30A9 (UniProt Q6PML9), the log2 fold change in assay [1] is -0.023; in [2] it was 0.039; in [3], -0.17; in assay [4] it was -0.079; in [5], 0.017; in assay [6], -0.012. In addition, the log2 fold change in assay [7] was -0.023; in [8], -0.056; in assay [9] it was 0.1; in assay [10], -0.005.
As to SMARCA4 (UniProt P51532), the log2 fold change in assay [1] was -0.01; in assay [2], -0.018; in [3], -0.021; in [4], 0.011; in assay [5] it was -0.001; in [6] it was -0.003. In addition, the log2 fold change in assay [7] was -0.017; in assay [8] it was -0.003; in assay [9], -0.024; in assay [10], -0.025.
Regarding SYF2 (UniProt O95926), the log2 fold change was 0 in assay [1]; 0.043 in [2]; 0.037 in [3]; -0.025 in [4]; -0.015 in assay [5]; 0.037 in assay [6]. Further, the log2 fold change in [7] was 0.063; in [8] it was -0.048; in [9], 0; in assay [10] it was -0.057.
As to SPPL2A (UniProt Q8TCT8), the log2 fold change was 0.005 in assay [1]; -0.007 in assay [2]; 0.118 in assay [3]; -0.104 in [4]; -0.011 in assay [5]; -0.07 in assay [6]. For the same target, the log2 fold change in [7] was -0.141; in [8] it was -0.082; in assay [9], -0.644 (active); in assay [10] it was 0.014.
SSU72 (UniProt Q9NP77): the log2 fold change was -0.067 in [1]; 0.057 in assay [2]; -0.071 in assay [3]; -0.064 in assay [4]; -0.003 in assay [5]; 0.07 in assay [6]. Moreover, the log2 fold change was 0.005 in [7], 0.029 in assay [8], 0 in assay [9] and 0.001 in assay [10].
SH3GL1 (UniProt Q99961): the log2 fold change in [1] was -0.009; in [2], 0.016; in assay [3], -0.022; in assay [4], -0.004; in assay [5], -0.008; in [6] it was 0.001. For the same target, the log2 fold change in assay [7] was -0.003; in assay [8], -0.027; in assay [9], 0.006; in assay [10], -0.017.
As to SMAD2 (UniProt Q15796), the log2 fold change in assay [1] was 0.14; in [2] it was 0.062; in assay [3], -0.018; in assay [4] it was 0.03; in assay [5] it was 0.002; in [6], 0.074. For the same target, the log2 fold change in [7] was -0.003; in [8] it was 0.004; in assay [9] it was 0.035; in assay [10] it was -0.03.
STK26 (UniProt Q9P289): the log2 fold change is 0.008 in [1]; -0.007 in assay [2]; -0.005 in [3]; -0.009 in assay [4]; 0.002 in assay [5]; -0.002 in assay [6]. Besides, the log2 fold change in assay [7] is 0.06; in [8] it was 0.03; in assay [9], -0.011; in assay [10], -0.018.
For the target SSB (UniProt P05455), the log2 fold change is -0.008 in [1]; 0.007 in assay [2]; -0.014 in assay [3]; -0.025 in [4]; -0.009 in [5]; 0.001 in assay [6]. The log2 fold change in assay [7] was -0.015; in assay [8] it was 0.013; in assay [9], 0.002; in assay [10] it was -0.011.
